Data on 35 compounds can be found in PubChem BioAssay (NCATS).

Results filed as inconclusive are left out. A call without a number means that no potency is given here. The source made the active and inactive calls. Calls come from the whole dose curve; as a rule, active = well fitted cell-killing curve with a large enough effect; inconclusive = small, poorly fitted or top-dose-only effect, or effect the other way; inactive = flat fitted curve, though single readings scatter.
Potency is the fitted concentration of half-maximal effect.

The first test deals with SKOV3. Put plainly: Primary qHTS to identify gynecologic anti-cancer compounds using libraries of approved drugs and bioactive compounds (AID 1345084). Note: nearly all actives have a fitted effect of over 55% in size. The conditions noted are these: Gynecologic cancer cell panel viability, ATPlite luminescence, 48 h; series mostly up to 57.5 µM. An outline of the steps: (§1)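 Five-concentration response, 48 h; readout is ATP-driven luciferase luminescence.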
On the technique in general: qHTS replaces the single test concentration by a dilution series.
Turning to `CCCC1(CCC)CCC2(CCN(CCCN(CC)CC)C2)CC1`, the Potency is 7.94 µM (active).
For `Cn1ncc(Cl)c1-c1cc(C(=O)N[C@H](CN)Cc2cccc(F)c2)sc1Cl`, the Potency was 14.1 µM (active).
Still for that read-out and setting: for `O=C(NCCCN1CCC2(CC1)OCc1ccccc12)[C@H]1CCCN1Cc1ccccc1` the value was “inactive”.
In the case of `CC(C)c1cc(-c2ccc(F)c3ccccc23)nc(N)n1`, the Potency result is “inactive”.
Same read-out and setting: for `CC(C)NCCCn1c(Sc2cc3c(cc2I)OCO3)nc2c(N)ncnc21` the value was 2 µM (active).
Still for that read-out and setting: to `CC(=O)OC1CC2(C)C(CCC(C)C23Cc2c(O)cc(CO)c(C=O)c2O3)C(C)(C)C1O` (stereo not drawn) belongs “inactive”; to `CC(C)Oc1ccc(-c2cnc3c(-c4ccnc5ccccc45)cnn3c2)cc1`, “inactive”.
As for `CC(=O)N[C@H]1[C@H](O[C@H]2CC[C@@]3(C)C(CC[C@]4(C)C3CC=C3C5CC(C)(C)CC[C@]5(C(=O)O)C(O)C[C@]34C)C2(C)C)O[C@H](CO[C@@H]2O[C@H](C)[C@H](O)[C@H](O)[C@H]2O[C@@H]2OC[C@@H](O)[C@H](O)[C@H]2O)[C@@H](O)[C@@H]1O` (stereo partly drawn), the activity change, negative = cytotoxicity is -11.9% [at 11.6 µM] (inactive).
As for `Cc1cc(C)nc(SCC(=O)Nc2ncc(Cc3cccc4ccccc34)s2)n1`, the Potency result was “inactive”.
The same measure, in the same setting: for `COc1cccc(CN(C(=O)CC(C)(C)C)[C@H]2C[C@H](C(=O)N3CCNCC3)N(Cc3ccc4c(c3)OCO4)C2)c1` the value was “inactive”; for `Fc1ccc(N2CCN(CCC3OCCc4ccccc43)CC2)cc1` (stereo not drawn), “inactive”.
Still for that read-out and setting: to `O=C(NCc1ccccc1)c1ccc2c(=O)n(-c3cccc(C(F)(F)F)c3)c(=S)[nH]c2c1` belongs “inactive”.
In the case of `CN[C@@H]1[C@H](O[C@H]2[C@H](O[C@@H]3[C@@H](O)[C@H](O)[C@@H](N=C(N)N)[C@H](O)[C@H]3N=C(N)N)O[C@@H](C)[C@]2(O)CO)O[C@@H](CO)[C@H](O)[C@H]1O`, the Potency result is “inactive”.
On to `CC1CCC(=O)CC(SCC(O)C(=O)O)CCC(=O)O1` (stereo not drawn), for which the Potency entry is “inactive”.
On the same count and under the same terms, for `C=C1CC[C@H]2C(=C)CC[C@H]3C(=C)C(=O)O[C@@H]3[C@@H]12` the value was “inactive”; for `C=C1C(=O)O[C@@H]2C=C(COC(C)=O)CC/C=C(\CO)CC[C@@H]12`, “inactive”.
Consider `COc1ccc(-c2ccccc2)cc1NS(=O)(=O)c1cc(Cl)cc(Cl)c1O`, for which the Potency entry is “inactive”.
Same read-out and setting: for `CC(=O)OC1C(=O)C2C3OCC4=C3[C@@](C)(CC[C@@H]4O)CC[C@]2(C)[C@H]1C(C)C` (stereo partly drawn) the value was “inactive”; for `O=c1[nH]c2cccc(N3CCN(Cc4ccc(-c5ccccc5)cc4)CC3)c2o1`, “inactive”.
On the same count and under the same terms, to `Cc1nc(Nc2ccc(F)cc2)nc(N2CCc3ccccc3C2C)c1C` (stereo not drawn) belongs “inactive”.
On the same count and under the same terms, to `C[C@@H](O[C@H]1OCCN(Cc2nn(P(=O)(O)O)c(=O)[nH]2)[C@H]1c1ccc(F)cc1)c1cc(C(F)(F)F)cc(C(F)(F)F)c1` belongs “inactive”.
As for `COC(=O)C[C@H]1[C@]2(C)C3=C(C)[C@H](c4ccoc4)C[C@H]3O[C@@H]2[C@H](O)C2[C@](C)(C(=O)OC)C=CC(=O)[C@@]21C` (stereo partly drawn), the Potency result is “inactive”.
On to `CC(=O)c1ccc2c(c1)[C@H](NC(=O)c1ccc(F)c(Cl)c1)[C@H](O)C(C)(C)O2`, for which the Potency result was “inactive”.
Consider `CC1OC(OC2C(O)COC(O[C@@H]3[C@@H](O)[C@@H](O)[C@H](OC4C(OC(=O)[C@]56CCC(C)(C)CC5C5=CCC7[C@@]8(C)C[C@H](O)[C@H](OC9OC(CO)C(O)C(O)C9O)[C@@](C)(CO)C8[C@H](O)C[C@@]7(C)[C@]5(C)CC6)OCC(O)C4O)O[C@H]3C)C2O)C(O)C(O)C1O` (stereo partly drawn), for which the activity change, negative = cytotoxicity is -8.72% [at 6.55 µM] (inactive).
On to `Cc1c(C(=O)NCc2cccnc2)nn(-c2ccc(Cl)cc2Cl)c1-c1ccc(Cl)cc1`, for which the Potency entry was “inactive”.
In the case of `C=C1CCC[C@]2(C)CC/C(=C(/CO)C(=O)OC)C[C@@H]12`, the Potency result was “inactive”.
Regarding `CC/C(C)=C/C(=O)OC1C(OC2(C)CCC3C(C4C(C)CCC42)C3(C)C)OC(C)C(O)C1O` (stereo not drawn), the Potency result is “inactive”.
Same read-out and setting: for `CC(C)[C@@H](c1ccc(C(F)(F)F)cc1CN(Cc1cc(C(F)(F)F)cc(C(F)(F)F)c1)c1nnn(C)n1)N1CCC(C(=O)O)CC1` the value was “inactive”.
Same read-out and setting: to `O=C(O)c1ccc(S(=O)(=O)N(Cc2ccc(OC(F)(F)F)cc2)c2ncc(C(F)(F)F)cc2Cl)cc1` belongs “inactive”; to `COc1ccc(OC)c(-c2ccc(NC(=O)c3ccncc3F)cc2)c1`, “inactive”.
Still for that read-out and setting: for `C[C@H]1CC[C@@]2(OC1)O[C@H]1CC3C4CC[C@H]5C[C@@H](O)CC[C@]5(C)C4=CC(=O)[C@]3(C)[C@H]1[C@@H]2C` (stereo partly drawn) the value was “inactive”; for `O=C1c2ccc(Nc3ccc(F)cc3F)cc2CCc2ccc(OCC(O)CO)cc21` (stereo not drawn), “inactive”; for `CC1(C)OC[C@H](NC(=O)Nc2ccc(Br)cc2Br)[C@H](c2ccccc2)O1`, “inactive”.
As for `COc1ccc(C(=O)Nc2c(Cl)cncc2Cl)cc1OC1CCCC1`, the Potency result is “inactive”.

The next test relates to Tov-21-G. Described as above. The conditions noted are these: Gynecologic cancer cell panel viability, ATPlite luminescence, 48 h; series mostly up to 57.5 µM. An outline of the steps:
as §1
Background: ATP-based viability assays read luminescence as a measure of living cells.
Consider `CCCC1(CCC)CCC2(CCN(CCCN(CC)CC)C2)CC1`, for which the Potency is 6.31 µM (active).
The same measure, in the same setting: for `Cc1ccc(O)cc1Nc1ccnc(Nc2cccc(C(N)=O)c2)n1` the value was 10 µM (active).
With `Cn1ncc(Cl)c1-c1cc(C(=O)N[C@H](CN)Cc2cccc(F)c2)sc1Cl`, the Potency was 1.58 µM (active).
Same read-out and setting: for `O=C(NCCCN1CCC2(CC1)OCc1ccccc12)[C@H]1CCCN1Cc1ccccc1` the value was “inactive”.
`CC(C)c1cc(-c2ccc(F)c3ccccc23)nc(N)n1`: the Potency entry was “inactive”.
Still for that read-out and setting: to `CC(C)NCCCn1c(Sc2cc3c(cc2I)OCO3)nc2c(N)ncnc21` belongs 0.501 µM (active).
Still for that read-out and setting: to `CC(=O)OC1CC2(C)C(CCC(C)C23Cc2c(O)cc(CO)c(C=O)c2O3)C(C)(C)C1O` (stereo not drawn) belongs “inactive”.
With `CC(C)Oc1ccc(-c2cnc3c(-c4ccnc5ccccc45)cnn3c2)cc1`, the Potency entry was “inactive”.
Take `CC(=O)N[C@H]1[C@H](O[C@H]2CC[C@@]3(C)C(CC[C@]4(C)C3CC=C3C5CC(C)(C)CC[C@]5(C(=O)O)C(O)C[C@]34C)C2(C)C)O[C@H](CO[C@@H]2O[C@H](C)[C@H](O)[C@H](O)[C@H]2O[C@@H]2OC[C@@H](O)[C@H](O)[C@H]2O)[C@@H](O)[C@@H]1O` (stereo partly drawn): the activity change, negative = cytotoxicity is -0.865% [at 11.6 µM] (inactive).
Take `Cc1cc(C)nc(SCC(=O)Nc2ncc(Cc3cccc4ccccc34)s2)n1`: the Potency entry is “inactive”.
Regarding `COc1cccc(CN(C(=O)CC(C)(C)C)[C@H]2C[C@H](C(=O)N3CCNCC3)N(Cc3ccc4c(c3)OCO4)C2)c1`, the Potency entry was “inactive”.
On the same count and under the same terms, to `Fc1ccc(N2CCN(CCC3OCCc4ccccc43)CC2)cc1` (stereo not drawn) belongs “inactive”.
Still for that read-out and setting: to `O=C(NCc1ccccc1)c1ccc2c(=O)n(-c3cccc(C(F)(F)F)c3)c(=S)[nH]c2c1` belongs “inactive”; to `CN[C@@H]1[C@H](O[C@H]2[C@H](O[C@@H]3[C@@H](O)[C@H](O)[C@@H](N=C(N)N)[C@H](O)[C@H]3N=C(N)N)O[C@@H](C)[C@]2(O)CO)O[C@@H](CO)[C@H](O)[C@H]1O`, “inactive”.
Consider `CC1CCC(=O)CC(SCC(O)C(=O)O)CCC(=O)O1` (stereo not drawn), for which the Potency entry is “inactive”.
Still for that read-out and setting: to `C=C1CC[C@H]2C(=C)CC[C@H]3C(=C)C(=O)O[C@@H]3[C@@H]12` belongs “inactive”; to `C=C1C(=O)O[C@@H]2C=C(COC(C)=O)CC/C=C(\CO)CC[C@@H]12`, “inactive”; to `CC(=O)OC1C(=O)C2C3OCC4=C3[C@@](C)(CC[C@@H]4O)CC[C@]2(C)[C@H]1C(C)C` (stereo partly drawn), “inactive”.
The same measure, in the same setting: for `O=c1[nH]c2cccc(N3CCN(Cc4ccc(-c5ccccc5)cc4)CC3)c2o1` the value was “inactive”; for `Cc1nc(Nc2ccc(F)cc2)nc(N2CCc3ccccc3C2C)c1C` (stereo not drawn), “inactive”; for `C[C@@H](O[C@H]1OCCN(Cc2nn(P(=O)(O)O)c(=O)[nH]2)[C@H]1c1ccc(F)cc1)c1cc(C(F)(F)F)cc(C(F)(F)F)c1`, “inactive”.
The same measure, in the same setting: to `COC(=O)C[C@H]1[C@]2(C)C3=C(C)[C@H](c4ccoc4)C[C@H]3O[C@@H]2[C@H](O)C2[C@](C)(C(=O)OC)C=CC(=O)[C@@]21C` (stereo partly drawn) belongs “inactive”.
For the compound `CC(=O)c1ccc2c(c1)[C@H](NC(=O)c1ccc(F)c(Cl)c1)[C@H](O)C(C)(C)O2`, the Potency result was “inactive”.
For `CC1OC(OC2C(O)COC(O[C@@H]3[C@@H](O)[C@@H](O)[C@H](OC4C(OC(=O)[C@]56CCC(C)(C)CC5C5=CCC7[C@@]8(C)C[C@H](O)[C@H](OC9OC(CO)C(O)C(O)C9O)[C@@](C)(CO)C8[C@H](O)C[C@@]7(C)[C@]5(C)CC6)OCC(O)C4O)O[C@H]3C)C2O)C(O)C(O)C1O` (stereo partly drawn), the activity change, negative = cytotoxicity was -21.3% [at 6.55 µM] (inactive).
For the compound `Cc1c(C(=O)NCc2cccnc2)nn(-c2ccc(Cl)cc2Cl)c1-c1ccc(Cl)cc1`, the Potency entry was “inactive”.
With `C=C1CCC[C@]2(C)CC/C(=C(/CO)C(=O)OC)C[C@@H]12`, the Potency entry is “inactive”.
On the same count and under the same terms, for `CC/C(C)=C/C(=O)OC1C(OC2(C)CCC3C(C4C(C)CCC42)C3(C)C)OC(C)C(O)C1O` (stereo not drawn) the value was “inactive”.
On the same count and under the same terms, to `CC(C)[C@@H](c1ccc(C(F)(F)F)cc1CN(Cc1cc(C(F)(F)F)cc(C(F)(F)F)c1)c1nnn(C)n1)N1CCC(C(=O)O)CC1` belongs “inactive”; to `O=C(O)c1ccc(S(=O)(=O)N(Cc2ccc(OC(F)(F)F)cc2)c2ncc(C(F)(F)F)cc2Cl)cc1`, “inactive”.
For the compound `COc1ccc(OC)c(-c2ccc(NC(=O)c3ccncc3F)cc2)c1`, the Potency entry is “inactive”.
`C[C@H]1CC[C@@]2(OC1)O[C@H]1CC3C4CC[C@H]5C[C@@H](O)CC[C@]5(C)C4=CC(=O)[C@]3(C)[C@H]1[C@@H]2C` (stereo partly drawn): the Potency result was “inactive”.
Turning to `O=C1c2ccc(Nc3ccc(F)cc3F)cc2CCc2ccc(OCC(O)CO)cc21` (stereo not drawn), the Potency result is “inactive”.
Same read-out and setting: for `CC1(C)OC[C@H](NC(=O)Nc2ccc(Br)cc2Br)[C@H](c2ccccc2)O1` the value was “inactive”; for `COc1ccc(C(=O)Nc2c(Cl)cncc2Cl)cc1OC1CCCC1`, “inactive”.
